# Experimental data from the supplement of paper PMC6555819.
# What was measured:
# Test in all cases: PBM binding z-score (relative to random genomic background probes); higher = stronger binding; sequences stand for … in GC…GCGATTGACAGCGTAGAATGAAGG
# [1] = tested on: FXR:RXRa (NR concentration 270 nM, RXRa partner concentration 90 nM)
# Summary of the method: (§1)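 Custom Agilent 4×180K protein-binding microarrays carried double-stranded probes, each with a 34-nt variable region. These regions held direct-repeat seeds, single-nucleotide variants, half-site ablations and random human genomic background sequences. Ligand-free nuclear receptor dimers were incubated on the arrays for 1 h, antibodies against each partner (one per run) detected binding, and scanned fluorescence was regression-normalized. Binding z-scores take the random background probes as reference.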
# [2] = tested on: LXRa:RXRa (NR concentration 270 nM, RXRa partner concentration 90 nM)
# Summary of the method: as §1
# [3] = tested on: LXRa homodimer (NR concentration 270 nM)
# Summary of the method: as §1
# [4] = tested on: LXRb:RXRa (NR concentration 270 nM, RXRa partner concentration 90 nM)
# Summary of the method: as §1
# [5] = tested on: LXRb homodimer (NR concentration 270 nM)
# Summary of the method: as §1
# [6] = tested on: PPARa:RXRa (NR concentration 270 nM, RXRa partner concentration 90 nM)
# Summary of the method: as §1
# [7] = tested on: PPARg:RXRa (NR concentration 180 nM, RXRa partner concentration 90 nM)
# Summary of the method: as §1
# [8] = tested on: PPARg:RXRa 270nM:90nM, anti-RXR (NR concentration 270 nM, RXRa partner concentration 90 nM)
# Summary of the method: as §1
# [9] = tested on: PPARg:RXRa 30nM:10nM, anti-RXR (NR concentration 30 nM, RXRa partner concentration 10 nM)
# Summary of the method: as §1
# [10] = tested on: PPARg:RXRa 90nM:30nM, anti-RXR (NR concentration 90 nM, RXRa partner concentration 30 nM)
# Summary of the method: as §1
# [11] = tested on: PPARg:RXRa DBDmut IVT, anti-RXR (DBD mutation: RXRa K156A/R161A, NR concentration 270 nM, RXRa partner concentration 90 nM)
# Summary of the method: as §1
# [12] = tested on: PPARg:RXRa IVT, anti-PPARg (NR concentration 270 nM, RXRa partner concentration 90 nM)
# Summary of the method: as §1
# [13] = tested on: PPARg DBDmut:RXRa IVT, anti-PPARg (DBD mutation: PPARg1 K132A/R137A, NR concentration 270 nM, RXRa partner concentration 90 nM)
# Summary of the method: as §1
# [14] = tested on: PPARg DBDmut IVT, anti-PPARg (DBD mutation: PPARg1 K132A/R137A, NR concentration 270 nM)
# Summary of the method: as §1
# [15] = tested on: PPARg homodimer (NR concentration 180 nM)
# Summary of the method: as §1
# [16] = tested on: PXR:RXRa (NR concentration 270 nM, RXRa partner concentration 90 nM)
# Summary of the method: as §1
# [17] = tested on: PXR homodimer (NR concentration 270 nM)
# Summary of the method: as §1
# [18] = tested on: RARa:RXR (NR concentration 270 nM, RXRa partner concentration 90 nM)
# Summary of the method: as §1
# [19] = tested on: RARa homodimer (NR concentration 270 nM)
# Summary of the method: as §1
# [20] = tested on: RARb:RXRa (NR concentration 270 nM, RXRa partner concentration 90 nM)
# Summary of the method: as §1
Sequence,PBM binding z-score [1],PBM binding z-score [2],PBM binding z-score [3],PBM binding z-score [4],PBM binding z-score [5],PBM binding z-score [6],PBM binding z-score [7],PBM binding z-score [8],PBM binding z-score [9],PBM binding z-score [10],PBM binding z-score [11],PBM binding z-score [12],PBM binding z-score [13],PBM binding z-score [14],PBM binding z-score [15],PBM binding z-score [16],PBM binding z-score [17],PBM binding z-score [18],PBM binding z-score [19],PBM binding z-score [20]
CCTCGGAGGAGAGAAGGTCAGAGCTGTCCGCTTT,0.811,0.874,-0.155,0.734,-0.806,1.62,-0.501,0.307,-0.994,-0.582,-0.223,-0.125,-1.3,-1.71,0.917,1.24,-0.114,1.74,-0.103,2.35
CGTCAAAGTTCAATTAAGGTAACGTAAAGCACGC,6.45,5.3,3.51,3.7,2.06,4.58,4.09,4.67,1.7,3.44,0.465,2,1.09,1.89,3.06,5.26,3.98,3.88,1.69,4.78
TCTTGTACATCAAAGGTTAAGAAAGCCGAAGCCT,1.52,2.15,0.446,2,0.657,2.92,2.52,4.42,3.95,4.35,1.6,1.77,1.53,0.483,1.01,1.73,0.178,2.66,0.601,2.15
GGATCGAGGGCAAAGTTGATAGCATCTGTCGACG,1.65,1.21,-0.00761,0.937,-0.138,4.37,7.25,7.18,5.86,8.27,3.8,4.54,0.527,1.19,1.75,1.34,0.172,1.65,-0.00886,2.61
CAGCCTAGGTCAGGTCCAGTATAGGAGGAACGTT,1.07,0.851,-0.352,0.578,-1.03,1.24,0.465,0.541,-0.0378,0.231,1.02,0.846,-0.384,-1.31,0.577,0.126,-0.567,0.528,-0.0442,3
CGGCCTAGGTCAGGGCCAGTATAGGAGGAACGTT,1.39,0.731,-0.463,0.402,-1.29,1.83,0.691,0.462,-0.446,0.244,0.747,1.22,-2.1,-2.32,-0.013,0.223,-0.954,0.858,-0.476,3.17
ACTATTACTTGAGACGAGGGCAACCGATAGGTTG,0.529,0.528,0.422,0.481,1.02,0.44,0.912,0.46,0.448,0.266,0.899,1.15,0.818,1.3,1.24,0.601,0.904,0.426,1.54,1.3
GCATATAGGTAATACAAGATGAAAGTCCGATTGT,0.0179,-0.186,-0.106,-0.218,-0.326,0.682,1.32,0.766,0.378,0.376,4.04,2.21,1.01,1.1,0.319,0.0663,0.0386,0.202,0.786,-0.216
GCTACTGGGGCATCAGCAGGTTACCATAACTTAA,-0.035,-0.127,-0.19,0.88,-0.858,1.74,2.37,2.01,0.134,1.34,5.96,5.52,0.447,0.741,0.599,0.0663,-0.537,0.497,-0.28,0.962
CAGACTAGGTCACCGGAAGGTCAAAGTCCGCATG,5.95,5.63,4.26,5.14,0.786,5.42,7.82,7.03,3.63,6.35,7.28,7.61,0.753,0.84,6.86,5.81,1.7,6.81,2.04,5.34
TCTAGATGGTCACGGAGGTCACACACGACGGGTA,3.7,3.91,2.8,3.49,0.481,4.04,3.59,4.36,3.7,4.04,2.1,3.58,1.44,1.08,4.17,4.87,2.07,5.06,1.56,3.9
ACAGACAGGTGAGTGAAGCTAACTCAGCTGGACG,-0.673,-0.375,-0.787,-0.865,-0.79,-0.342,0.546,-0.404,-0.443,-0.258,0.196,0.291,-0.859,-1.17,-1.1,-0.701,-0.552,-0.839,-0.721,0.276
CCTTACGGGTAACTGACAGGTTATAGCATTTGGA,0.183,0.937,9.84e-05,0.454,-0.428,0.56,0.319,0.0456,-0.0329,-0.0443,1.03,0.095,-0.022,-0.575,0.529,0.109,-0.252,0.585,0.214,0.274
